Screens from PubChem.
ssDAF12 agonist = activators of S. stercoralis DAF-12 nuclear receptor | 370,000 tested, 1% active | activation, % at 6.8 µM | HEK293 ssDAF-12/GRIP1 lit1-tk-luc reporter, luminescence; % of 3 µM dafachronic acid response;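 active means activation above the mean over all tested compounds plus 3 SD, cut at about 0.9% in these data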
DAX1 inh-1 = inhibitors of DAX1 repression of SF-1 activated StAR promoter | HEK293T StAR-luciferase reporter, SF-1/DAX-1 repression relief | inhibition, % at 6.8 µM | 370,000 tested, 1.1% active;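 active means inhibition above the mean over all tested compounds plus 3 SD, cut at about 3.6% in these data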;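 further: higher inhibition means more luminescence from relief of DAX-1 repression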
DAX1 inh-2 = inhibits human nuclear receptor DAX1; P51843; HEK293 Gal4-DAX1 luciferase reporter, luminescence; inhibition, % at 6.75 µM; 340,000 tested, 0.99% active;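 active means inhibition above the mean over all tested compounds plus 3 SD, cut at about 4.2% in these data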;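 further: inhibition shows as a rise in luminescence from relieved DAX1 repression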
Target sequence (P51843 207-470 limits assumed): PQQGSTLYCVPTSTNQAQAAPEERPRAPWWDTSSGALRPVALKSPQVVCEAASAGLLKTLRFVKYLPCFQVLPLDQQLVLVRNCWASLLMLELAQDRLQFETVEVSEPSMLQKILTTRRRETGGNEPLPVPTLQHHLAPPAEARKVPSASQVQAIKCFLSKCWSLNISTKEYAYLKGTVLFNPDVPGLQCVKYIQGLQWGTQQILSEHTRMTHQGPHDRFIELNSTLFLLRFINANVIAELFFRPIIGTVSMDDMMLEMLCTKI
hcDAF12 agonist = H. contortus DAF-12 activation, primary screen; HEK293 hcDAF-12 lit1-tk-luc reporter, luminescence; 0% DMSO, 100% Δ7-dafachronic acid; activation, % at 6.8 µM; 370,000 tested, 1.4% active; AID 652067;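 active means activation above the mean of all tested compounds plus 3 SD, cut at about 5.5% in these data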
hgDAF12 agonist = hgDAF-12 agonism, primary luciferase screen; activation, % at 6.8 µM; HEK293 GAL4-hgDAF12 UAS-luciferase reporter, agonist luminescence; normalized to butyrate control; AID 687014; 370,000 tested, 1.8% active;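 active means activation above a cutoff set at the mean of all screened compounds plus 3 SD, cut at about 10% in these data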
Numbers stand for hits; – = inactive; · = no result given. The list is not random: actives were taken first. Their share in the collection is about 4.1%.

SMILES	ssDAF12 agonist	DAX1 inh-1	DAX1 inh-2	hcDAF12 agonist	hgDAF12 agonist
CSc1nc2ccc(NC(=O)c3ccc(Cl)s3)cc2s1	–	4.1	–	–	–
C[C@H]1[C@@H](OC(=O)NCc2cccc(Cl)c2)CC[C@@]23CCCN2C(=O)CCC[C@@H]13	–	·	·	–	–
O=C(c1ccccc1)N(CCCn1ccnc1)C(c1ccccc1)c1nc2ccccc2[nH]1 (stereo unspecified)	–	3.6	·	–	–
O=C(Nc1ccnn1C1CCN(C(=O)c2cccnc2)CC1)c1cccc(F)c1	–	–	–	–	–
c1ccc(-n2cnc3ccccc32)cc1	–	–	–	–	11.0
CC(C)(C)Nc1nc(NCc2cccnc2)nc(N2CCOCC2)n1	–	–	5.9	–	–
CC(C)(C)C(=O)Cn1ncc(N2CCCC2)c(Br)c1=O	–	–	–	–	–
Nc1nc(Nc2cccc(F)c2)nc(NCc2ccco2)c1[N+](=O)[O-]	–	–	–	–	–
Cc1ccc(/C=C/C(=O)NC2=NCCS2)cc1	1.4	6.4	–	8.0	17
O=C(O)COn1c(-c2ccccc2)nc2ccc(Cl)cc21	1.1	–	–	–	–
Cc1cc(C(=O)CSc2nnnn2C)c(C)n1Cc1ccco1	–	–	–	–	12
COCCNC(=O)C1(C)C=CC2(CCCCC2)N1C(=O)c1ccccc1 (stereo unspecified)	–	–	4.7	–	–
CCOC(=O)c1cccnc1SCc1cc(=O)n2ccccc2n1	2.1	–	–	–	–
CC(C)CN(C(=O)COC(=O)c1ccccc1NCc1ccco1)c1c(N)n(Cc2ccccc2)c(=O)[nH]c1=O	–	–	–	–	–
CN(C)CCCN1C(=O)C2CCc3[nH]c4ccccc4c3C2C1=O (stereo unspecified)	–	–	–	–	–
CCN(CC)c1ccc(C(=S)NC2CCCCC2)cc1	–	–	–	–	–
Brc1cccc(C2Nc3cccc4cccc(c34)N2)c1	–	–	5.2	–	–
CCN(CC)S(=O)(=O)c1ccc(NC(=O)COC(=O)CNC(=O)C2CCCCC2)cc1	–	–	–	–	–
CN(C)CC(=O)N[C@@H]1C[C@@H]2O[C@@H](CO)CC[C@@H]2O[C@@H]1CCc1ccc(C2=CCCCC2)cc1	–	–	·	–	–
Cc1ccc(NC(=O)c2ccc3nccnc3c2)c(C)c1	–	–	–	–	11.5
COC(=O)C1=C(Nc2cc(Cl)cc(Cl)c2)CSC1	–	–	–	–	–
C[C@H]1[C@@H](NCC2CCCCC2)CC[C@@]23CCCN2C(=O)CCC[C@@H]13	–	·	·	–	–
O=S(=O)(c1ccc(F)cc1)n1c(CN2CCOCC2)nc2ccccc21	–	–	·	–	–
Cc1ccc(C(=O)Nc2cc([N+](=O)[O-])ccc2F)s1	–	–	5.8	–	–
O=C(CCc1ccccc1)N[C@H]1[C@H](OC(=O)c2ccco2)CCC[C@@]12C(=O)N(Cc1ccccc1)c1ccccc12	–	–	·	–	–
SMILES	ssDAF12 agonist	DAX1 inh-1	DAX1 inh-2	hcDAF12 agonist	hgDAF12 agonist
CCOC(=O)N1CCN(C(=O)Nc2ccc3nc(C)sc3c2)CC1	–	–	–	–	–
Clc1ccc(-n2c(SCc3cccc4ccccc34)nnc2-c2ccccc2)cc1	–	–	·	–	–
Cc1cccc2cc(CN(Cc3ccccc3)C(=S)NCCCN(C)C)c(=O)[nH]c12	–	–	5.4	–	–
O=C(Nc1cccc(Cl)c1)OCCOC(=O)Nc1cccc(Cl)c1	–	–	–	–	–
Cc1noc(C(=O)Nc2ccc(F)c(Cl)c2)c1Cl	–	–	–	–	–
c1ccc(Cc2cc(-c3ccccc3)on2)cc1	–	–	5.5	–	–
C[C@H](CO)N1C[C@H](C)[C@@H](CN(C)S(=O)(=O)c2ccc(F)cc2)Oc2ccc(NC(=O)Cc3ccccc3)cc2C1=O	–	–	–	–	–
NC(=O)c1ccc(NC(=O)COC(=O)CC2Sc3ccccc3NC2=O)cc1 (stereo unspecified)	1.2	–	–	–	–
Cn1c2ccc(F)cc2c2ncn(CCN3CCOCC3)c(=O)c21	–	–	7.2	–	–
c1cnc(N2CCN(c3cnccn3)CC2)nc1	–	–	–	–	–
COC(=O)c1nc(-c2ccc(C)cc2)oc1N(C)C	1.0	–	–	–	–
O=C(NCCc1c[nH]c2ccccc12)OCc1cn(-c2cccc(C(F)(F)F)c2)nn1	–	–	·	–	–
O=C(Nc1cccc(S(=O)(=O)N2CCOCC2)c1)c1cnn2c(C(F)F)cc(-c3ccccc3)nc12	–	–	5.0	–	–
CC(=O)n1cc(C2C(=O)CC(C)(C)CC2=O)c2ccccc21	1.4	–	–	6.3	–
CCOC(=O)C1(CCCc2ccccc2)CCN(C(=O)c2ocnc2C)CC1	–	–	–	–	–
Cc1ccc2c(c1)N(CC(=O)NCCCN1C(C)CCCC1C)C(=O)c1cccnc1O2 (stereo unspecified)	–	–	4.8	–	–
O=C(Cc1ccsc1)NNC(=O)c1cccc(Cl)c1	–	–	–	–	–
CN=c1scc(-c2ccc(F)cc2)n1/N=C/c1ccc(O)c(O)c1	–	–	–	6.3	–
Cc1cc(NC(=O)COC(=O)c2ccccc2Cl)no1	–	–	–	–	–
COc1cccc(NC(=O)n2ccc3ccc(-c4ccc5cc[nH]c5c4)cc32)c1	–	–	·	–	–
CSCc1ccc(C(=O)NCCSc2ccc(Br)cc2)cc1	–	4.1	–	–	–
C=CCNC(=O)CCC(=O)NNc1nc2ccccc2c2nc(-c3ccccc3)nn12	–	–	–	–	–
O=c1oc2ccccc2n1CSc1nc2ccccc2s1	–	–	–	–	11
O=C(O)CN=C(NS(=O)(=O)c1ccc(Cl)cc1)c1ccc(F)cc1	–	–	6.0	–	–
O=C1Nc2ccc(Br)cc2/C1=C/C(=O)c1ccc2c(c1)OCO2	–	–	–	–	–
SMILES	ssDAF12 agonist	DAX1 inh-1	DAX1 inh-2	hcDAF12 agonist	hgDAF12 agonist
O=C(NCCCn1ccnc1)C(=O)c1c[nH]c2ccccc12	–	–	–	–	–
c1ccc(-c2ccc(-c3ccncn3)cc2)cc1	–	–	–	–	12
CCn1c(=N)n(CC(=O)c2ccc(OC)cc2)c2ccccc21	–	–	–	–	–
Cc1oc2c(C)c3oc(=O)c(CCC(=O)NCCCN4CCOCC4)c(C)c3cc2c1C	–	–	6.7	–	–
CC(=O)c1ccc(NC(=O)c2ccc3nc(C)sc3c2)cc1	–	–	–	–	–
C[C@H](CO)N1C[C@H](C)[C@@H](CN(C)C(=O)Nc2cc(F)ccc2F)Oc2ncc(-c3cccc(F)c3)cc2C1=O	–	–	–	–	–
O=C(NC1CCCCCCC1)c1ccc2c(c1)OCO2	1.1	–	–	–	–
